Reference: the supplement of paper PMC10849652
The full data set covers some 7,900 targets. This sample favours those with a hit. About 0.6% of all pairs of compound and target were hits. Unmarked numbers belong to inactive results.

Assays:
Test in all cases: log2 fold change, soluble protein after heating vs DMSO (PISA); higher = thermal stabilisation; K562 cells, 10 uM, 30 min; active = over 0.2 and 3.5 SD of the protein, either way, in both replicates (recomputed)
[1] = compound: COC1=CC=C(C=C1)CN2C=CC3=C2C=C(C=C3)C(=O)NO
Summary of the method: (§1)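 Thermal stability values are relative to control samples and come from duplicates. They are expressed as log2 fold changes. For measurement, K562 cells (2×10^6 cells/mL) received 10 μM compound for 30 min, and aliquots were heated for 3 min over 48°C-58°C, pooled, and extracted at 4°C in PBS with 0.5% NP-40. Soluble protein, the supernatant after 21,000xg for 90 min, was quantified by TMTpro 16plex LC-MS/MS with equalised channel sums.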

[2] = compound: CON(C)C(=O)N1N=C(c2cc(F)ccc2F)S[C@@]1(CCCN)c1ccccc1 [filanesib]
Summary of the method: as §1

[3] = compound: CO[C@H]1C[C@@H]2CC[C@@H](C)[C@@](O)(O2)C(=O)C(=O)N2CCCC[C@H]2C(=O)O[C@H]([C@H](C)C[C@@H]2CC[C@H](n3cnnn3)[C@H](OC)C2)CC(=O)[C@H](C)/C=C(\C)[C@@H](O)[C@@H](OC)C(=O)[C@H](C)C[C@H](C)/C=C/C=C/C=C/1C [zotarolimus]
Summary of the method: as §1

[4] = compound: COc1cc(C(=O)O)ccc1NC(=O)[C@@H]1N[C@@H](CC(C)(C)C)[C@](C#N)(c2ccc(Cl)cc2F)[C@H]1c1cccc(Cl)c1F [idasanutlin]
Summary of the method: as §1

[5] = compound: COc1cc(Nc2ncc3c(n2)-c2ccc(Cl)cc2C(c2c(F)cccc2OC)=NC3)ccc1C(=O)O [alisertib]
Summary of the method: as §1

[6] = compound: COc1cc2nc(-c3cc(F)ccc3O)nc(N[C@@H]3CNC[C@H]3C(C)(C)O)c2cc1OC
Summary of the method: as §1

[7] = compound: COc1cc2ncnc(Nc3ccc(F)c(Cl)c3)c2cc1OCCCN1CCOCC1 [gefitinib]
Summary of the method: as §1

[8] = compound: COc1cccc2cc(-c3nc([C@H]4CC[C@H](C(=O)O)CC4)n4ncnc(N)c34)[nH]c12
Summary of the method: as §1

[9] = compound: CS(=O)(=O)CCNCc1ccc(-c2ccc3ncnc(Nc4ccc(OCc5cccc(F)c5)c(Cl)c4)c3c2)o1 [lapatinib]
Summary of the method: as §1

[10] = compound: CS(=O)(=O)N1CCN(Cc2cc3nc(-c4cccc5[nH]ncc45)nc(N4CCOCC4)c3s2)CC1 [pictilisib]
Summary of the method: as §1

[11] = compound: CS(=O)(=O)c1ccc(-c2cnc(N)c(C(=O)Nc3ccccc3)n2)cc1
Summary of the method: as §1

[12] = compound: C[C@@H](Oc1cc(-c2cnn(C3CCNCC3)c2)cnc1N)c1c(Cl)ccc(F)c1Cl [crizotinib]
Summary of the method: as §1

[13] = compound: C[C@@H]1COCCN1C2=NC(=NC(=C2)C3(CC3)S(=O)(=O)C)C4=C5C=CNC5=CC=C4
Summary of the method: as §1

[14] = compound: C[C@H](C1=CC=C(C=C1)C(=O)NC2=C3C=CNC3=NC=C2)N
Summary of the method: as §1

[15] = compound: C[C@H](Nc1ncnc2nc[nH]c12)c1cc2cccc(Cl)c2c(=O)n1-c1ccccc1 [duvelisib]
Summary of the method: as §1

[16] = compound: Cc1cc(Nc2cc(CN3CCOCC3)c3nc(C)c(Cc4ccc(Cl)cc4F)n3n2)n[nH]1 [gandotinib]
Summary of the method: as §1

[17] = compound: Cc1cc(Nc2cc(N3CCN(C)CC3)nc(Sc3ccc(NC(=O)C4CC4)cc3)n2)n[nH]1 [tozasertib]
Summary of the method: as §1

[18] = compound: Cc1cc(SCc2sc(-c3ccc(C(F)(F)F)cc3)nc2C)ccc1OCC(=O)O
Summary of the method: as §1

[19] = compound: Cc1ccc(-n2nc(C(C)(C)C)cc2NC(=O)Nc2ccc(OCCN3CCOCC3)c3ccccc23)cc1 [doramapimod]
Summary of the method: as §1

[20] = compound: Cc1ccc(C(=O)N(CCCN)[C@@H](c2nc3cc(Cl)ccc3c(=O)n2Cc2ccccc2)C(C)C)cc1 [ispinesib]
Summary of the method: as §1

Chain of UniProt O00506 (O00506 whole entry, looked up): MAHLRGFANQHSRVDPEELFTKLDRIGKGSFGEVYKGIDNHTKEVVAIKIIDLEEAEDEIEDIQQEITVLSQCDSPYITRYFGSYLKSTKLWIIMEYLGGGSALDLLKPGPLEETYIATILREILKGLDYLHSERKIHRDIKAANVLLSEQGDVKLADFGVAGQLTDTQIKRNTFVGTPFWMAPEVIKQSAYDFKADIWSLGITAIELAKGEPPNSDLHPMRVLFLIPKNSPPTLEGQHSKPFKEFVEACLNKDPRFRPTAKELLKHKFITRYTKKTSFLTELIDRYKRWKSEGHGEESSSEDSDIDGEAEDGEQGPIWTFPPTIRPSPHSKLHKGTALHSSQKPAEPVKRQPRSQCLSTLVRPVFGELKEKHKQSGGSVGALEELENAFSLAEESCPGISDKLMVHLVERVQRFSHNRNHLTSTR
Chain of UniProt Q8WUH2 (Q8WUH2 whole entry, looked up): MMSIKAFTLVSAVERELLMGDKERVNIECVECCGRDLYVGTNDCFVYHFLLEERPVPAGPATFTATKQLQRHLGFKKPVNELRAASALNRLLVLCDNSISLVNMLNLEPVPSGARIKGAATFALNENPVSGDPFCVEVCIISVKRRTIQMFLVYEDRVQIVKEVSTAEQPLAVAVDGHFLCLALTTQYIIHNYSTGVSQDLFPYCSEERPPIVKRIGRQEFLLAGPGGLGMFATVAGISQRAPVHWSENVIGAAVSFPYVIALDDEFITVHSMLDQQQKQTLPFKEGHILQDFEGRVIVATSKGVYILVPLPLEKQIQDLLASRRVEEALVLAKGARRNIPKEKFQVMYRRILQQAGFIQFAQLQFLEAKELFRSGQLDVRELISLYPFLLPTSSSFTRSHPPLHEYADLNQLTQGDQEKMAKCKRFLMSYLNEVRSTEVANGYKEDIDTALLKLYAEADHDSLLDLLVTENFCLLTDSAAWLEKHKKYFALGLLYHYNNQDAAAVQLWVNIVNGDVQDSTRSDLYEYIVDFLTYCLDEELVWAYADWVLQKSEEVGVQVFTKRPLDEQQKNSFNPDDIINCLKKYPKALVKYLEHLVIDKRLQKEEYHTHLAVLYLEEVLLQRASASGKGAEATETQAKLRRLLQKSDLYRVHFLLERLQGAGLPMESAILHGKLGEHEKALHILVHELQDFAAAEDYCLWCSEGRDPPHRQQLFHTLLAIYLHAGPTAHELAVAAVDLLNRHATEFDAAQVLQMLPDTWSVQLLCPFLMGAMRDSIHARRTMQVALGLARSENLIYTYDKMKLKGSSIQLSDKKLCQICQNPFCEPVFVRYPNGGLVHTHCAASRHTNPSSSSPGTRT
Chain of UniProt P31641 (P31641 whole entry, looked up): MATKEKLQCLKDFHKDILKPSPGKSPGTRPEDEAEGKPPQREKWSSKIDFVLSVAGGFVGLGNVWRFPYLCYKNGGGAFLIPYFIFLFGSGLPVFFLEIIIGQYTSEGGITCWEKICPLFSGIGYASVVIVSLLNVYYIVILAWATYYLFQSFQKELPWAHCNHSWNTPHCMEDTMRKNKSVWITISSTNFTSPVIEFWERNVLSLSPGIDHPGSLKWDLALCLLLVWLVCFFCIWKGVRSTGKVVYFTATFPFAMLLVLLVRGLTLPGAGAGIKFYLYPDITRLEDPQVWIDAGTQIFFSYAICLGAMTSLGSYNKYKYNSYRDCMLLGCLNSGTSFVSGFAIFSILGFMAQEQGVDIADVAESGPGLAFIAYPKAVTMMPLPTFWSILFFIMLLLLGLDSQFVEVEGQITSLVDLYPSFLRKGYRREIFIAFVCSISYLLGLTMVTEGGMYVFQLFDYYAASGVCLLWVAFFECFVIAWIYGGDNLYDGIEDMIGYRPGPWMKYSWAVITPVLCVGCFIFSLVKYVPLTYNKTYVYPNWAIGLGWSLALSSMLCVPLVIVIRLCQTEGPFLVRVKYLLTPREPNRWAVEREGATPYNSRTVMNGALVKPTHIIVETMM
Chain of UniProt Q9H4L7 (Q9H4L7 whole entry, looked up): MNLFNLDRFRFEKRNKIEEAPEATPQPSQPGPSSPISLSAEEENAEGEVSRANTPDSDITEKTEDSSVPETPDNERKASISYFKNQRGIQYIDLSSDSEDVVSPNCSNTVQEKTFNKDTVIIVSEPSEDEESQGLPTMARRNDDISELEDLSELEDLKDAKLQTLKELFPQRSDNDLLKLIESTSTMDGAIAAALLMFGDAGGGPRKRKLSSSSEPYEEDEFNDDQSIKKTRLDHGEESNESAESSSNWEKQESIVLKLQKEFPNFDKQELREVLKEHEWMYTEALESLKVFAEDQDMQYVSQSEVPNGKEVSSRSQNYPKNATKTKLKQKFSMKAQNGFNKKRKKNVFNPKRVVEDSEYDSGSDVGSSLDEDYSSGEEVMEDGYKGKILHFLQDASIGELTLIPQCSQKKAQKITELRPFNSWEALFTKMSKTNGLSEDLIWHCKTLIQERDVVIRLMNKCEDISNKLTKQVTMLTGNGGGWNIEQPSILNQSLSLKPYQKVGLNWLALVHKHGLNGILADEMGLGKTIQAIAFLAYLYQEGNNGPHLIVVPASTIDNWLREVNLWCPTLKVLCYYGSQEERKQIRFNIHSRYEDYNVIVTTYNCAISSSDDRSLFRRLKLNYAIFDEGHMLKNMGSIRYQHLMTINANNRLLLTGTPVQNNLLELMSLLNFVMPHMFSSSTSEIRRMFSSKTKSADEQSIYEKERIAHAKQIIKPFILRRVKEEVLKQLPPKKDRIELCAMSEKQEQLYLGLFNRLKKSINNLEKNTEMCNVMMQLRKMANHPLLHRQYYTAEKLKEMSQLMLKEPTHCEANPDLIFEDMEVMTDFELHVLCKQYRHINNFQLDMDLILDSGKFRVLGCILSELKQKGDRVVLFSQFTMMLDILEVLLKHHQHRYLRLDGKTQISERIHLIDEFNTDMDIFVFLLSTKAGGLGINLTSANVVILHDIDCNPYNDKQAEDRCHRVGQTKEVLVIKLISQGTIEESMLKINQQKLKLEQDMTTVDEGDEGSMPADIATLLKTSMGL
Chain of UniProt P50225 (P50225 whole entry, looked up): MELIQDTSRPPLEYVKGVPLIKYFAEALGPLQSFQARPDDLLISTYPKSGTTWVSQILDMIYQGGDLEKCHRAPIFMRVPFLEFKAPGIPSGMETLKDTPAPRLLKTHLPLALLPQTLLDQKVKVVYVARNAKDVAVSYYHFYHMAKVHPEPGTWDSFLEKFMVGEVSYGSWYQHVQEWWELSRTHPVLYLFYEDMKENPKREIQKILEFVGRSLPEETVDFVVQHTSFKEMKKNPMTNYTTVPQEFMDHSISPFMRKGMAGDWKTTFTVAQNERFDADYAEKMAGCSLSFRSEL
Chain of UniProt O60493 (O60493 whole entry, looked up): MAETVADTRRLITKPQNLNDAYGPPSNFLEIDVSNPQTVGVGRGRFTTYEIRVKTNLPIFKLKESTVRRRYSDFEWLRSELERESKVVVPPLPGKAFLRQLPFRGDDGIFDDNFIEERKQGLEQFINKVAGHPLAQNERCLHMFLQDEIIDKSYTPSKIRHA
Chain of UniProt Q66K14 (Q66K14 whole entry, looked up): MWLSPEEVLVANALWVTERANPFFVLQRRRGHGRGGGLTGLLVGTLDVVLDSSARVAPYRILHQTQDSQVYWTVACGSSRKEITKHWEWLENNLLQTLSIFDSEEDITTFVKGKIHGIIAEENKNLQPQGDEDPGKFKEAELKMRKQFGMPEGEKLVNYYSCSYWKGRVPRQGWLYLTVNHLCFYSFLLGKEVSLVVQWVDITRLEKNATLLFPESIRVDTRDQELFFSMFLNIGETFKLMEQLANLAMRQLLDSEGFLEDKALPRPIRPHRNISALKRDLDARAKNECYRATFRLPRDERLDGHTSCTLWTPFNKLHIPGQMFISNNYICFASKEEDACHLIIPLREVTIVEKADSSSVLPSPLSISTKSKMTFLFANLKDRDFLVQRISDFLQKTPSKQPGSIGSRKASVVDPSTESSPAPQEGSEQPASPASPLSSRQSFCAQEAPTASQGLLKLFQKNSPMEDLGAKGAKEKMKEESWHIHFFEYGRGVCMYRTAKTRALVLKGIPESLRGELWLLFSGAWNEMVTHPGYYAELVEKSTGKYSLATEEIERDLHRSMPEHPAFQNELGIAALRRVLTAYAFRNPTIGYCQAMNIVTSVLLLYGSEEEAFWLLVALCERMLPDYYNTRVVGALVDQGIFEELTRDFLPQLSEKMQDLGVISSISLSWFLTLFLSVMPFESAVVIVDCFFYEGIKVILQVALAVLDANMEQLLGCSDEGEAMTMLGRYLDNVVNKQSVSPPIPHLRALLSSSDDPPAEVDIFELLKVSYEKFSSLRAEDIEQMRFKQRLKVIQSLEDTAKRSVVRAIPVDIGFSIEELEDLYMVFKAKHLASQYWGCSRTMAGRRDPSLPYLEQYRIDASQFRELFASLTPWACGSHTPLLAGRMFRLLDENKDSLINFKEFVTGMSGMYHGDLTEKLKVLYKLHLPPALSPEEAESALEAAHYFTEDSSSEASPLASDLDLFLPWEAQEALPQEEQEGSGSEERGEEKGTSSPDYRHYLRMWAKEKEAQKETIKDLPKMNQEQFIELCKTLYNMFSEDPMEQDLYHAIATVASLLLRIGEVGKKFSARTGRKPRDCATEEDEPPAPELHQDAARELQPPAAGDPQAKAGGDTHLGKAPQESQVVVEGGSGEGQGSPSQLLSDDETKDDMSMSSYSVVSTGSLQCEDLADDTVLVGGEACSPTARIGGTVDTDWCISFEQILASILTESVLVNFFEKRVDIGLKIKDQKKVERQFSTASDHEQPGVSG
Chain of UniProt Q9P016 (Q9P016 whole entry, looked up): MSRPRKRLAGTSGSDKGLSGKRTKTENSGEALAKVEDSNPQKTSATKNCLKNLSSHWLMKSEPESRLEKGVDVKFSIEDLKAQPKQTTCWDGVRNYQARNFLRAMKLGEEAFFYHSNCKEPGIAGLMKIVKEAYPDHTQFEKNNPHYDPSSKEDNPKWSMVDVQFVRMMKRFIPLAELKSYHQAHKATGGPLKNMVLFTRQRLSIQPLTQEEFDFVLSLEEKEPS
Chain of UniProt P63165 (P63165 whole entry, looked up): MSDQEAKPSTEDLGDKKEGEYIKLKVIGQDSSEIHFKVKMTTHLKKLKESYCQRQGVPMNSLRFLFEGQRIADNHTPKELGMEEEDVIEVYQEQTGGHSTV

Target	log2 fold change [1]	log2 fold change [2]	log2 fold change [3]	log2 fold change [4]	log2 fold change [5]	log2 fold change [6]	log2 fold change [7]	log2 fold change [8]	log2 fold change [9]	log2 fold change [10]	log2 fold change [11]	log2 fold change [12]	log2 fold change [13]	log2 fold change [14]	log2 fold change [15]	log2 fold change [16]	log2 fold change [17]	log2 fold change [18]	log2 fold change [19]	log2 fold change [20]
SMARCAD1 isoform 2 (UniProt Q9H4L7)	0.027	-0.098	0.028	-0.073	-0.026	0.06	-0.062	-0.004	0.026	0.07	0.029	-0.112	0.088	-0.054	0.081	-0.042	0.059	0.15	-0.058	0
SUMO1 (UniProt P63165)	-0.363	0.102	-0.183	-0.099	-0.052	-0.507 (active)	0.004	0.055	0.549 (active)	0.006	-0.125	0.06	-0.045	0.176	-0.137	0.064	0	-0.039	-0.038	0.039
SNW1 (UniProt Q13573)	0.014	0.039	-0.068	0.034	-0.08	0.073	-0.068	0	0.011	-0.035	-0.035	0.068	-0.062	0.015	-0.016	0.045	-0.015	-0.045	0	-0.048
TGFBRAP1 (UniProt Q8WUH2)	0.092	-0.006	-0.031	-0.137	0.046	0.092	0.047	-0.103	-0.098	-0.136	-0.081	-0.367	0.051	0.067	-0.088	-0.142	0.051	0.087	0	-0.221
STIM1 (UniProt Q13586)	0.048	-0.123	0.041	0.02	-0.029	-0.218	0	0.037	-0.011	0.036	0.015	-0.07	0.087	-0.028	0.014	-0.008	-0.018	0.057	0.011	-0.233
STK25 (UniProt O00506)	-0.06	-0.006	-0.039	0.006	-0.055	0.076	-0.061	0.038	-0.047	0.053	0.04	-0.2	-0.011	-0.026	0.051	-0.074	-0.027	-0.001	0.019	-0.071
SUPT16H (UniProt Q9Y5B9)	0.106	-0.026	0.104	-0.057	0.12	-0.036	0.062	-0.023	0.035	0.011	0.138	-0.062	0.251	-0.093	0.084	-0.024	0.234	0.248	-0.047	0.028
THYN1 (UniProt Q9P016)	-0.01	-0.009	0.015	-0.011	-0.065	0.035	0.028	-0.007	-0.039	-0.032	-0.015	0.061	0.001	0.011	0.071	0.021	-0.024	0.087	-0.036	-0.002
SNX3 (UniProt O60493)	-0.049	0.012	0.022	0.075	0.074	-0.08	0.01	0.056	-0.026	-0.03	-0.035	-0.106	0.062	0.048	-0.385 (active)	-0.164	-0.023	0.085	0.04	-0.141
TIMM21 (UniProt Q9BVV7)	-0.038	-0.171	0.03	-0.078	0.054	-0.205	-0.006	0.01	-0.008	0.055	0.02	-0.01	0.042	-0.029	0.009	0.04	0.017	0.033	0.02	-0.229
SLC6A6 (UniProt P31641)	-0.1	-0.013	-0.017	-0.066	-0.031	-0.066	-0.044	0.041	-0.012	0.072	0.021	0.04	-0.026	-0.021	0.06	-0.049	-0.091	-0.042	-0.063	-0.028
SULT1A1 (UniProt P50225)	0.161	0.034	0.042	-0.02	0.056	0.046	0.062	-0.03	0.026	0.138	-0.019	0.065	0.065	-0.073	-0.101	-0.029	0.006	0.035	0.016	-0.018
SRSF2 (UniProt Q01130)	-0.071	0.118	0	0.123	-0.076	-0.003	0.038	0.024	0.039	0.027	0.005	0.023	-0.107	0.006	0.013	0.092	-0.037	-0.006	-0.033	-0.036
TBC1D9B (UniProt Q66K14)	-0.037	0.151	0.042	-0.003	0.03	-0.026	-0.072	0.03	-0.031	0.068	0.041	-0.084	0.016	0.008	0.01	0.024	0.055	0.072	0.007	-0.127
STK4 (UniProt Q13043)	-0.031	-0.034	-0.025	0.01	-0.047	0.099	-0.007	0.015	-0.036	0.02	0.009	-0.01	0.032	0.036	0.068	0.043	-0.021	-0.004	-0.008	-0.03
SLC38A9 (UniProt Q8NBW4)	0.033	0.064	-0.012	-0.004	0	0.053	-0.012	0.121	-0.065	-0.027	0.165	-0.201	0.052	0.003	0.081	-0.018	0.001	-0.058	0.067	-0.474 (active)
